Measurements reported in PubChem BioAssay (Tox21).
Inconclusive results are not listed. The source made the active and inactive calls. Calls follow the shape of the dose curve; as a rule, active = well fitted curve in the direction sought with a large enough effect in the repeat runs; inconclusive = weak or mixed curves; inactive = no such curve, though single readings can be large; an effect the other way counts as inactive or inconclusive.

Key:
[1] = qHTS RealTime-Glo MT Cell Viability Assay in HepG2 cells - 24 hour (AID 1224867); also: nearly all actives have a fitted effect of over 50% in size
How it was run: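 qHTS, HepG2, 600 cells/well, RealTime-Glo (NanoLuc + prosubstrate) added with cells; 5 h preincubation; DMSO compound addition; 37 C; luminescence at 0/8/16/24/32/40 h.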

[2] = A CellTox Green Cytotoxicity Assay to monitor cytotoxicity in HEK293 cells - 0 hour (AID 1224869); also: nearly all actives have a fitted effect of over 50% in size; also: potency is read from the fitted curve at half-maximal effect
How it was run: (§1)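 Tox21 screen in HEK293: membrane-impermeant cyanine dye fluoresces on binding dead-cell DNA; compound pinned 5 h post-seeding, plates held at 37 C, signal read repeatedly through 40 h.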

[3] = qHTS RealTime-Glo MT Cell Viability Assay in HepG2 cells - 40 hour (AID 1224870); also: nearly all actives have a fitted effect of over 50% in size; also: potency is read from the fitted curve at half-maximal effect
How it was run: (§2)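 Real-time viability: cells seeded at 600 per well together with NanoLuc and cell-permeant prosubstrate, compounds added after 5 h incubation. Luminescence tracked at 0, 8, 16, 24, 32 and 40 h of exposure.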

[4] = A CellTox Green Cytotoxicity Assay to monitor cytotoxicity in HEK293 cells - 40 hour (AID 1224871); also: nearly all actives have a fitted effect of over 45% in size; also: potency is read from the fitted curve at half-maximal effect
How it was run: as §1

[5] = qHTS RealTime-Glo MT Cell Viability Assay in HEK293 cells - 16 hour (AID 1224872); also: top concentration of the series differs between compounds; nearly all actives have a fitted effect of over 50% in size
How it was run: (§3)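 Assay medium contained NanoLuc luciferase plus cell-permeant prosubstrate, added with HEK293 cells at 600 cells/well. After 5 h at 37 C/5% CO2 compounds were added; plates stayed at 37 C for 40 h with serial luminescence reads.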

[6] = qHTS RealTime-Glo MT Cell Viability Assay in HepG2 cells - 8 hour (AID 1224873); also: nearly all actives have a fitted effect of over 55% in size
How it was run: as §2

[7] = qHTS RealTime-Glo MT Cell Viability Assay in HEK293 cells - 40 hour (AID 1224874); settings: RealTime-Glo luminescence; max response: stronger effect = lower value; also: nearly all actives have a fitted effect of over 50% in size; also: potency is read from the fitted curve at half-maximal effect
How it was run: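 HEK293 + NanoLuc + prosubstrate, 600 cells/well; 5 h, 37 C/5% CO2; compound 23 nL in DMSO by pintool; 37 C; luminescence read at 0, 8, 16, 24, 32 and 40 h time points.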

[8] = A CellTox Green Cytotoxicity Assay to monitor cytotoxicity in HEK293 cells - 24 hour (AID 1224875); also: nearly all actives have a fitted effect of over 45% in size; also: potency is read from the fitted curve at half-maximal effect; as to activity change: series mostly up to about 77 µM
How it was run: as §1

[9] = qHTS RealTime-Glo MT Cell Viability Assay in HEK293 cells - 32 hour (AID 1224868); also: nearly all actives have a fitted effect of over 50% in size; also: potency is read from the fitted curve at half-maximal effect; as to activity change, negative = cytotoxic: top concentration of the series differs between compounds
How it was run: as §3
% is scaled to controls: 0 for no effect and ±100 for the full control effect.

C/C(=C\c1ccc(C(=O)O)cc1)c1ccc2c(c1)C(C)(C)CCC2(C)C
inactive: Potency [1] | Potency [2] | Potency [3] | Potency [4] | Potency [5] | Potency [6] | max response [7] -17.3% | Potency [8]

O=C(Nc1ccc([N+](=O)[O-])cc1)Nc1ccc([N+](=O)[O-])cc1 (tested in a mixture with another compound)
inactive: Potency [1] | Potency [2] | Potency [3] | Potency [4] | Potency [6] | Potency [8]
active: Potency [9] 4.77 µM | Potency [7] 4.77 µM

ClC(c1ccccc1)(c1ccccc1)c1ccccc1
inactive: Potency [1] | Potency [2] | Potency [3] | Potency [4] | Potency [6] | max response [7] -24.6% | Potency [8]

CCN(CC)c1ccc(N=Nc2ccccc2)cc1
active: Potency [7] 54.9 µM
inactive: Potency [1] | Potency [2] | Potency [3] | Potency [4] | Potency [6] | Potency [8]

O=C(NCc1ncc(C(F)(F)F)cc1Cl)c1c(Cl)cccc1Cl
inactive: Potency [1] | Potency [2] | Potency [3] | Potency [6] | Potency [8]
active: Potency [9] 21.9 µM | Potency [7] 19.5 µM

C=C(C)CCO
inactive: Potency [1] | Potency [2] | Potency [3] | Potency [4] | Potency [6] | max response [7] 1.14% | Potency [8]

C=CC(=O)OCCOC1C2CCC1C1CC=CC12 (stereo not given)
inactive: activity change, negative = cytotoxicity [1] 3.51% [at 15.8 µM] | cytotoxicity [2] -3.9% [at 15.8 µM] | activity change, negative = cytotoxic [3] 5.7% [at 15.8 µM] | cytotoxicity increase [4] -0.257% [at 15.8 µM] | activity change, negative = cytotoxicity [5] -2.12% [at 15.8 µM] | viability change, negative = cytotoxic [6] 0.124% [at 15.8 µM] | max response [7] 6.38% | activity change [8] 0.179% [at 15.8 µM, stronger effect = higher value]

O=C(N[C@H](CO)[C@H](O)c1ccc([N+](=O)[O-])cc1)C(Cl)Cl
inactive: Potency [1] | Potency [2] | Potency [3] | Potency [4] | Potency [6] | Potency [8]

CC(=O)CC(N)=O
inactive: Potency [1] | Potency [2] | Potency [3] | Potency [4] | Potency [5] | Potency [6] | max response [7] 14.8% | Potency [8]

c1ccc(-c2nc3ccccc3[nH]2)cc1
active: Potency [9] 34.7 µM | Potency [7] 21.9 µM
inactive: Potency [1] | Potency [2] | Potency [3] | Potency [4] | Potency [6] | Potency [8]

CC(C)c1ccc2sc3ccccc3c(=O)c2c1
inactive: Potency [1] | Potency [2] | Potency [3] | Potency [4] | Potency [6] | Potency [8]

CC(C=O)c1ccccc1 (stereo not given)
inactive: Potency [1] | Potency [2] | Potency [3] | Potency [4] | Potency [6] | max response [7] -16.6% | Potency [8]

CCc1cccc(C)c1N(C(=O)C(=O)O)C(C)COC (stereo not given)
inactive: Potency [1] | Potency [9] | Potency [2] | Potency [3] | Potency [4] | Potency [6] | max response [7] 10.9% | Potency [8]

CCNc1nc(NC(C)(C)C)nc(OC)n1
inactive: Potency [1] | Potency [2] | Potency [3] | Potency [4] | Potency [5] | Potency [6] | Potency [8]

CCCCNc1ccc(NCCCC)c2c1C(=O)c1ccccc1C2=O
inactive: activity change, negative = cytotoxicity [1] -2.93% [at 15.8 µM] | cytotoxicity [2] 1.41% [at 15.8 µM] | activity change, negative = cytotoxic [3] -5.13% [at 15.8 µM] | cytotoxicity increase [4] -1.5% [at 15.8 µM] | activity change, negative = cytotoxicity [5] 9.94% [at 15.8 µM] | viability change, negative = cytotoxic [6] 0.0909% [at 15.8 µM] | max response [7] -1.48% | activity change [8] 0.143% [at 15.8 µM, stronger effect = higher value]

CC(C)=NNC(N)=S
inactive: Potency [1] | Potency [2] | Potency [3] | Potency [4] | Potency [5] | Potency [6] | max response [7] 3.34% | Potency [8]

CC1(C)[C@H](C(=O)OCc2cccc(Oc3ccccc3)c2)[C@@H]1C=C(Cl)Cl
inactive: Potency [1] | Potency [2] | Potency [3] | Potency [4] | Potency [5] | Potency [6] | max response [7] 4.05% | Potency [8]

CCCC(=O)c1cc(O)c(O)cc1O
inactive: Potency [1] | Potency [2] | Potency [3] | Potency [4] | Potency [5] | Potency [6] | max response [7] 1.65% | Potency [8]

CC1CCC(C(C)(C)O)CC1 (stereo not given)
inactive: Potency [1] | Potency [9] | Potency [2] | Potency [3] | Potency [4] | Potency [5] | Potency [6] | max response [7] 0.893% | Potency [8]

C=COCCCC
inactive: Potency [1] | Potency [2] | Potency [3] | Potency [4] | Potency [6] | Potency [8]

COCCC(=O)OC
inactive: Potency [1] | Potency [2] | Potency [3] | Potency [4] | Potency [5] | Potency [6] | max response [7] 1.08% | Potency [8]

CCOC(=O)[C@H](C)O
inactive: Potency [1] | Potency [2] | Potency [3] | Potency [4] | Potency [5] | Potency [6] | max response [7] 7.55% | Potency [8]

NCc1ccco1
inactive: Potency [1] | Potency [2] | Potency [3] | Potency [4] | Potency [5] | Potency [6] | max response [7] 18.6%

CCn1c2ccccc2c2ccccc21
inactive: Potency [1] | Potency [9] | Potency [2] | Potency [3] | Potency [6] | max response [7] -15.2% | Potency [8]

CCC(=O)OC/C=C(\C)CCC=C(C)C
inactive: Potency [1] | Potency [2] | Potency [3] | Potency [4] | Potency [5] | Potency [6] | max response [7] -0.115% | Potency [8]

CC(C)(C)c1ccc(OC2CCCCC2O)cc1 (stereo not given)
inactive: Potency [1] | Potency [2] | Potency [3] | Potency [6]
active: Potency [4] 49 µM | Potency [8] 54.9 µM

CCN(CC)c1ccc2c(c1)Oc1cc(N(CC)CC)ccc1C21OC(=O)c2ccccc21
active: Potency [2] 19 µM | Potency [4] 16.9 µM | Potency [8] 19 µM
inactive: Potency [1] | Potency [3] | Potency [6]

CCCCC/C=C\C=C\C(=O)OCC
inactive: Potency [2] | Potency [6] | Potency [8]
active: Potency [3] 51 µM | Potency [4] 20.3 µM | Potency [7] 57.2 µM
